Results filed as inconclusive are left out. The source made the active and inactive calls. The call rests on the fitted dose curve; in most records, active means well fitted curve in the direction sought with a large enough effect; inconclusive means small, poorly fitted or top-dose-only effect, or another doubt; inactive means no such curve, though single readings can be large; an effect the other way counts as inactive or inconclusive.
Legend:
CRL-7250 = normal cell line; experiment: Cytotoxic Profiling of Annotated Libraries Using Quantitative High-Throughput Screening (AID 1296008); conditions: Five cell lines viability, CellTiter-Glo ATP luminescence, 48-72 h; max response: active compounds read low; further: nearly all actives have a fitted effect of over 60% in size
Method in brief: (§1)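 Cells exposed to compounds for 48 or 72 hr at 37 degrees Celsius. Viability read as ATP-coupled luminescence with CellTiter-Glo after 10 min at room temperature.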

HaCat = experiment: as above; conditions: Five cell lines viability, CellTiter-Glo ATP luminescence, 48-72 h; max response: active compounds read low
Method in brief: as §1

KB-3-1 = experiment: as above; conditions: Five cell lines viability, CellTiter-Glo ATP luminescence, 48-72 h; max response: active compounds read low
Method in brief: as §1

NIH3T3 = experiment: as above; conditions: Five cell lines viability, CellTiter-Glo ATP luminescence, 48-72 h; max response: active compounds read low
Method in brief: as §1

C33A = experiment: Primary qHTS to identify gynecologic anti-cancer compounds using libraries of approved drugs and bioactive compounds (AID 1345084); conditions: Gynecologic cancer cell panel viability, ATPlite luminescence, 48 h; series mostly up to 57.5 µM; further: nearly all actives have a fitted effect of over 55% in size
Method in brief: (§2)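 Cytotoxicity screen measuring ATP content by luciferase luminescence. Each compound is applied at five concentrations for 48 h at 37 C with 5% CO2.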

CAOV3 = experiment: as above; conditions: Gynecologic cancer cell panel viability, ATPlite luminescence, 48 h; series mostly up to 57.5 µM
Method in brief: as §2

CASKI = experiment: as above; conditions: Gynecologic cancer cell panel viability, ATPlite luminescence, 48 h; series mostly up to 57.5 µM
Method in brief: as §2

Es-2 = experiment: as above; conditions: Gynecologic cancer cell panel viability, ATPlite luminescence, 48 h; series mostly up to 57.5 µM
Method in brief: as §2

HeLa = experiment: as above; conditions: Gynecologic cancer cell panel viability, ATPlite luminescence, 48 h; series mostly up to 57.5 µM
Method in brief: as §2

Hek293T = experiment: as above; conditions: Gynecologic cancer cell panel viability, ATPlite luminescence, 48 h, control line for the selectivity index; series mostly up to 57.5 µM
Method in brief: as §2

JEG-3 = experiment: as above; conditions: Gynecologic cancer cell panel viability, ATPlite luminescence, 48 h; series mostly up to 57.5 µM
Method in brief: as §2

OV90 = experiment: as above; conditions: Gynecologic cancer cell panel viability, ATPlite luminescence, 48 h; series mostly up to 57.5 µM
Method in brief: as §2
On the % scale 0 is the no-effect control and ±100 the full control effect.

O=C(C(Cc1cccc(C(F)(F)F)c1)NS(=O)(=O)c1cc(F)c2c(c1)CCNC2)N1CCCC1 (stereo not drawn)
inactive: max response (CRL-7250) -1.14% | max response (HaCat) -1.4% | max response (KB-3-1) -6.26% | max response (NIH3T3) 1.31% | Potency (C33A) | Potency (CAOV3) | Potency (CASKI) | Potency (Es-2) | Potency (HeLa) | Potency (Hek293T) | Potency (JEG-3) | Potency (OV90)

CC(C)(CNC(=O)c1cccc(-c2noc(C(F)(F)F)n2)c1)c1coc(-c2ccccc2)n1
inactive: max response (CRL-7250) 1.16% | max response (HaCat) -1.63% | max response (KB-3-1) -6.73% | max response (NIH3T3) 4.1% | Potency (C33A) | Potency (CAOV3) | Potency (CASKI) | Potency (Es-2) | Potency (HeLa) | Potency (Hek293T) | Potency (JEG-3) | Potency (OV90)

O=C(NCc1ccccc1-c1ccccc1C(=O)NCCc1ccccn1)OCc1ccccc1
inactive: max response (CRL-7250) 2.09% | max response (HaCat) -7.21% | max response (KB-3-1) 8.57% | max response (NIH3T3) 0.337% | Potency (C33A) | Potency (CAOV3) | Potency (CASKI) | Potency (Es-2) | Potency (HeLa) | Potency (Hek293T) | Potency (JEG-3) | Potency (OV90)

O=C(NCCCc1ccccc1)C1CCC(CNS(=O)(=O)c2cccc3nsnc23)CC1 (stereo not drawn)
inactive: max response (CRL-7250) -1.65% | max response (HaCat) -4.58% | max response (KB-3-1) -11.8% | max response (NIH3T3) -18.1% | Potency (C33A) | Potency (CAOV3) | Potency (CASKI) | Potency (Es-2) | Potency (HeLa) | Potency (Hek293T) | Potency (JEG-3) | Potency (OV90)

Cn1ncnc1[C@@H]1c2n[nH]c(=O)c3cc(F)cc(c23)N[C@H]1c1ccc(F)cc1
inactive: max response (CRL-7250) -10.4% | max response (HaCat) -18% | outcome (KB-3-1) | max response (NIH3T3) -15% | Potency (C33A) | Potency (CAOV3) | Potency (CASKI) | Potency (Es-2) | Potency (HeLa) | Potency (Hek293T) | Potency (JEG-3) | Potency (OV90)

CC1(C=O)CCCC2(C)C1CCC13CC(CO)C(CCC12)C3 (stereo not drawn)
inactive: outcome (CRL-7250) | max response (HaCat) 3.29% | max response (KB-3-1) 7.38% | max response (NIH3T3) -4.47% | Potency (C33A) | Potency (CAOV3) | Potency (CASKI) | Potency (Es-2) | Potency (HeLa) | Potency (Hek293T) | Potency (JEG-3) | Potency (OV90)

CC(C)Oc1ccc(-c2cnc3c(-c4ccnc5ccccc45)cnn3c2)cc1
inactive: max response (CRL-7250) 0.774% | max response (HaCat) 1.5% | max response (KB-3-1) -13.7% | max response (NIH3T3) 3.7% | Potency (C33A) | Potency (CAOV3) | Potency (CASKI) | Potency (Es-2) | Potency (HeLa) | Potency (Hek293T) | Potency (JEG-3) | Potency (OV90)

O=S(=O)(NCc1ccccn1)c1ccc(Br)c2ccccc12
inactive: max response (CRL-7250) -0.212% | max response (HaCat) 1.53% | max response (KB-3-1) 0.961% | max response (NIH3T3) -0.344% | Potency (C33A) | Potency (CAOV3) | Potency (CASKI) | Potency (Es-2) | Potency (HeLa) | Potency (Hek293T) | Potency (JEG-3) | Potency (OV90)

O=C(NCCN1CCN(c2cccc3c2OCCO3)CC1)c1ccc(F)cc1
inactive: max response (CRL-7250) 2.38% | max response (HaCat) -12.9% | max response (KB-3-1) -10.3% | max response (NIH3T3) 2.39% | Potency (C33A) | Potency (CAOV3) | Potency (CASKI) | Potency (Es-2) | Potency (HeLa) | Potency (Hek293T) | Potency (JEG-3) | Potency (OV90)

Nc1nc2c(s1)CCN(Cc1ccc(Cl)cc1)CC2
inactive: outcome (CRL-7250) | max response (HaCat) -24.3% | max response (KB-3-1) 6.96% | max response (NIH3T3) 0.621% | Potency (C33A) | Potency (CAOV3) | Potency (CASKI) | Potency (Es-2) | Potency (HeLa) | Potency (Hek293T) | Potency (JEG-3) | Potency (OV90)

CC(C)(CO)c1cc2cc(NC(=O)C3(c4ccc5c(c4)OC(F)(F)O5)CC3)c(F)cc2n1CC(O)CO (stereo not drawn)
inactive: outcome (CRL-7250) | max response (HaCat) -17.2% | outcome (KB-3-1) | max response (NIH3T3) -6.55% | Potency (C33A) | Potency (CAOV3) | Potency (CASKI) | Potency (Es-2) | Potency (HeLa) | Potency (Hek293T) | Potency (JEG-3) | Potency (OV90)

CN(C)CC#CCCC(=O)C(O)(c1ccccc1)C1CCC1 (stereo not drawn)
inactive: max response (CRL-7250) 4.04% | max response (HaCat) 3% | max response (KB-3-1) 7.92% | max response (NIH3T3) -1.12% | Potency (C33A) | Potency (CAOV3) | Potency (CASKI) | Potency (Es-2) | Potency (HeLa) | Potency (Hek293T) | Potency (JEG-3) | Potency (OV90)

CC(C)(C)OC(=O)c1ncn2c1C(C)(C)Nc1ccccc1-2
inactive: outcome (CRL-7250) | max response (HaCat) 2.2% | max response (KB-3-1) 0.574% | max response (NIH3T3) 0.0612% | Potency (C33A) | Potency (CAOV3) | Potency (CASKI) | Potency (Es-2) | Potency (HeLa) | Potency (Hek293T) | Potency (JEG-3) | Potency (OV90)

C=CCC1=C[C@]2(OC)[C@H](C)[C@@H](c3ccc4c(c3)OCO4)O[C@]2(OC)CC1=O
inactive: max response (CRL-7250) -2.76% | max response (HaCat) -12.1% | max response (KB-3-1) -2.11% | max response (NIH3T3) 1.18% | Potency (C33A) | Potency (CAOV3) | Potency (CASKI) | Potency (Es-2) | Potency (HeLa) | Potency (Hek293T) | Potency (JEG-3) | Potency (OV90)

Source: PubChem BioAssay (NCATS)
